{"source": "PubChem BioAssay (NCATS)", "key": {"[1]": {"target": "Aldehyde dehydrogenase, mitochondrial (Homo sapiens) (UniProt P05091)", "experiment": "qHTS for Inhibitors of the Aldehyde Dehydrogenase Family (ALDH2) Primary screen (AID 2061308); note: nearly all actives have a fitted effect of over 55% in size"}, "[2]": {"target": "Retinaldehyde dehydrogenase 3 (Homo sapiens) (UniProt P47895)", "experiment": "qHTS for Inhibitors of the Aldehyde Dehydrogenase Family (ALDH1A3) Primary screen (AID 2061315)"}}, "note": "Results filed as inconclusive are left out. A call without a number means that no potency is given here. Activity calls are given as the source filed them. Calls come from the whole dose curve; as a rule, active = well fitted curve in the direction sought with a large enough effect; inconclusive = small, poorly fitted or top-dose-only effect, or another doubt; inactive = no such curve, though single readings can be large; an effect the other way counts as inactive or inconclusive.", "data": [{"compound": "Cc1noc(CN(C)c2ncnc3ccc(-c4ccc5c(c4)OCO5)cc23)n1", "values": [{"measurement": "Potency", "setting": "[1]", "result": "inactive"}, {"measurement": "Potency", "setting": "[2]", "result": "inactive"}]}, {"compound": "Cc1cc2c(s1)c1cnn(Cc3ccc(C#N)cc3)c(=O)c1n2C", "values": [{"measurement": "Potency", "setting": "[1]", "result": "inactive"}, {"measurement": "Potency", "setting": "[2]", "result": "inactive"}]}, {"compound": "Cc1cc2c(s1)c1cnn(Cc3c(F)cc(F)cc3F)c(=O)c1n2C", "values": [{"measurement": "Potency", "setting": "[1]", "result": "inactive"}, {"measurement": "Potency", "setting": "[2]", "result": "inactive"}]}, {"compound": "COc1ccc(Oc2c(Cl)cnn(-c3cc(C)cc(C)c3)c2=O)cc1", "values": [{"measurement": "Potency", "setting": "[1]", "result": "inactive"}, {"measurement": "Potency", "setting": "[2]", "result": "inactive"}]}, {"compound": "O=C(Nc1nc(-c2ccccc2)cs1)c1ccccc1[N+](=O)[O-]", "values": [{"measurement": "Potency", "setting": "[1]", "result": "inactive"}, {"measurement": "Potency", "setting": "[2]", "result": "inactive"}]}, {"compound": "C=C1C(=O)O[C@@H]2/C=C(\\CO)CC/C=C(\\CO)[C@H](OC(C)=O)C(OC(=O)C(C)CC)C12", "note": "(stereo not given in full)", "values": [{"measurement": "Potency", "setting": "[1]", "result": "inactive"}, {"measurement": "Potency", "setting": "[2]", "result": "inactive"}]}, {"compound": "N=c1c2c(ccn1CCCCc1ccccc1)Oc1ccc3ccccc3c1C2c1ccccc1", "note": "(stereo not given)", "values": [{"measurement": "Potency", "setting": "[1]", "result": "inactive"}, {"measurement": "Potency", "setting": "[2]", "result": "inactive"}]}, {"compound": "O=C1CCc2cc(S(=O)(=O)Nc3ccc(Cl)c(Cl)c3)c(F)cc2N1", "values": [{"measurement": "Potency", "setting": "[1]", "result": "inactive"}, {"measurement": "Potency", "setting": "[2]", "result": "inactive"}]}, {"compound": "Cc1cc2c(s1)c1cnn(Cc3ccc(C)c(F)c3)c(=O)c1n2C", "values": [{"measurement": "Potency", "setting": "[1]", "result": "inactive"}, {"measurement": "Potency", "setting": "[2]", "result": "inactive"}]}, {"compound": "Cc1ccc(-c2cc(C(=O)Nc3ccccc3)c3ccccc3n2)cc1C", "values": [{"measurement": "Potency", "setting": "[1]", "result": "inactive"}, {"measurement": "Potency", "setting": "[2]", "result": "inactive"}]}, {"compound": "O=C(Nc1nnc(COc2ccc(Cl)cc2)s1)c1cccs1", "values": [{"measurement": "Potency", "setting": "[1]", "result": "inactive"}, {"measurement": "Potency", "setting": "[2]", "result": "inactive"}]}, {"compound": "Clc1cccc(-c2ccc3ncnc(NCc4cccs4)c3c2)c1", "values": [{"measurement": "Potency", "setting": "[1]", "result": "inactive"}, {"measurement": "Potency", "setting": "[2]", "result": "inactive"}]}, {"compound": "CC(C)COc1ccc(-c2ccc(=O)n(CC(=O)NCCc3ccccc3)n2)cc1", "values": [{"measurement": "Potency", "setting": "[1]", "result": "inactive"}, {"measurement": "Potency", "setting": "[2]", "result": "inactive"}]}, {"compound": "Cc1cccc(CNc2nc(-c3ccccc3C(C)C)ncc2C)c1", "values": [{"measurement": "Potency", "setting": "[1]", "result": "inactive"}, {"measurement": "Potency", "setting": "[2]", "result": "inactive"}]}, {"compound": "Nc1ccccc1CNc1ccc(S(=O)(=O)Nc2nccs2)cc1", "values": [{"measurement": "Potency", "setting": "[1]", "result": "inactive"}, {"measurement": "Potency", "setting": "[2]", "result": "inactive"}]}]}
